Results published in PubChem BioAssay AID504444 (National Center for Advancing Translational Sciences (NCATS), 2011).
In all, about 360,000 compounds went through this assay and about 7,500 (2.1%) were called active. Where a call stands in place of a potency, no number is given. About 20% were inconclusive and are not listed. The sample holds actives, similar compounds and a random draw of the others, so the mix is not that of the screen. Values without a mark were called inactive. Calls come from the whole dose curve; as a rule, active = well fitted inhibition curve with a large enough effect; inconclusive = small, poorly fitted or top-dose-only effect, or effect the other way; inactive = flat fitted curve, though single readings scatter.

Test: Nrf2 qHTS screen for inhibitors; note: nearly all actives have a fitted effect of over 60% in size
Conditions: A549 ARE-Fluc reporter, luciferase luminescence, 18-24 h; series mostly up to 46 µM
How it was run: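 Nrf2 function is reported as luminescence of an ARE-controlled luciferase in A549 cells. Compounds were tested at several concentrations, and a CellTiter-Fluor read on the same wells flagged cytotoxicity.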
Potency is the fitted concentration of half-maximal effect.

Structure (SMILES)	Potency	activity change, negative = inhibition
O=[N+]([O-])c1ccc(S(=O)(=O)N2CCN(c3nc(-c4ccccc4)nc4ccccc34)CC2)cc1	inactive	
CCn1c(CN2CCC(C)CC2)nc2cc(NC(=O)c3ccccc3[N+](=O)[O-])ccc21	inactive	
CCOc1ccc(NC(=O)CCC(=O)N/N=C/c2ccc([N+](=O)[O-])s2)cc1	inactive	
Cc1onc(-c2ccccc2Cl)c1C(=O)OCC(=O)c1ccccc1	inactive	
CC(C)(CNC(=O)c1ccc(Cl)c(S(=O)(=O)N2CCc3ccccc3C2)c1)N1CCOCC1	13 µM (active)	
COc1ccc(N(C)C(=O)C2CCN(S(=O)(=O)c3cccc4nsnc34)CC2)cc1	8.2 µM (active)	
O=C1NC[C@@H](c2ccccc2)OC(=O)[C@H](Cc2ccc(F)cc2)CC/C=C/C[C@H]1CC(=O)N(CCO)Cc1ccccc1	inactive	
NS(=O)(=O)c1ccc(CCNC(=O)CNC(=O)Cc2ccccc2)cc1	inactive	
COc1cccc(C=CC(=O)C=CC=Cc2ccccc2)c1	inactive	
O=C(N/N=C/c1ccc(OC(=O)c2ccccc2Cl)cc1)c1ccc(O)cc1	inactive	
CCc1cc2c(NC(Cc3ccccc3)C(=O)O)ncnc2s1 (stereo not given)	inactive	
COc1cccc(/C=C/C(=O)OCC(=O)N2CCN(c3ccccc3)CC2)c1	inactive	
CN(C)S(=O)(=O)c1ccc(Oc2ccc(S(=O)(=O)N(C)C)cc2)cc1	13 µM (active)	
CCCCNC(=O)CN1C(=O)NC(Cc2ccccc2)(Cc2ccccc2)C1=O	inactive	
Cc1cccc(NC(=O)CSc2nc(-c3ccco3)cc(C(F)(F)F)n2)c1C	inactive	
COc1ccc(C(CNC(=O)c2cccc(S(=O)(=O)Nc3ccccc3Cl)c2)N2CCOCC2)cc1 (stereo not given)	18.4 µM (active)	
O=C1CCCC2=C1[C@@]1(CCC(c3ccccc3)C1)N=C(Nc1nc3ccccc3o1)N2 (stereo not given in full)	inactive	
Cc1ccc(C(CC(=O)O)NC(=O)c2ccc(S(=O)(=O)N3CCCC3)cc2)cc1 (stereo not given)	inactive	
Cc1nc2ccc(S(=O)(=O)N(CC(=O)Nc3ccc(F)cc3)Cc3ccccc3)cc2s1	inactive	
CCCCNC(=O)CSc1nc2ccc(NC(=O)CSc3nnc(COc4ccccc4C)n3C)cc2s1	inactive	
O=C(N/N=C/c1ccccn1)c1ccc(S(=O)(=O)N2CCCCCC2)cc1	inactive	
O=C(c1ccc(Cl)c(S(=O)(=O)N2CCCCCC2)c1)N1CCN(c2ccc(O)cc2)CC1	23.1 µM (active)	
COc1cccc(CNC(=O)c2n[nH]c3ccccc23)c1	inactive	
O=C(N[C@@H]1C/C=C\C[C@@H](CC(=O)N(CCO)Cc2ccccc2)C(=O)N[C@H](Cc2ccccc2)COC1=O)OCC1c2ccccc2-c2ccccc21	inactive	

Structure (SMILES)	Potency	activity change, negative = inhibition
COc1ccc(N(C)C(=O)CCS(=O)(=O)c2cccc3nsnc23)cc1	inactive	
Cc1ccc(C)c(S(=O)(=O)N(C)c2ccc(OC(=O)C3CCN(C(=O)c4ccc(F)cc4)CC3)cc2)c1	inactive	
COc1ccc(Cl)cc1NC(=O)COC(=O)c1ccc(Br)o1	inactive	
O=C(OCC#CCSc1nnc(-c2ccco2)o1)c1ccc(F)cc1	inactive	
Cc1ccc(C(=O)Nc2cc3c(cc2N2CCCC2)n(C)c(=O)c(=O)n3C)cc1	inactive	
N#Cc1cc([N+](=O)[O-])ccc1Oc1cccc(/C=N/NC(=O)c2ccc(Cl)cc2)c1	5.8 µM (active)	
CCCS(=O)(=O)N1CCCC(C(=O)N2CCN(c3ccccc3)CC2)C1 (stereo not given)	inactive	
O=C(CC(O)(C(F)(F)F)C(F)(F)F)Nc1ccc(Cl)c(Cl)c1	2.91 µM (active)	
CCOc1ccc(C(=O)c2cn(Cc3ccccc3OC)c3ccc(F)cc3c2=O)cc1	inactive	
CC(=O)Nc1ccc(NC(=O)COc2ncnc3ccccc23)cc1	inactive	
O=C(Nc1nnc(S(=O)(=O)N2CCCc3ccccc32)s1)c1cccc(F)c1	inactive	
CC1CC(C)(C)n2c(O)c(N=NC(N)=S)c3cccc1c32 (stereo not given)	14.6 µM (active)	
CCN(C(=O)c1sc2cc(OC)ccc2c1Cl)c1ccccc1	inactive	
COCCn1c(SCC(=O)N2CCCCCC2)nc2c(c1=O)SCC2	inactive	
CCOC(=O)c1c(-c2ccccc2)oc2cc(Br)c(O)cc12	inactive	
COc1ccc(S(=O)(=O)N(C)C[C@H]2Oc3c(NC(=O)Nc4ccc5c(c4)OCO5)cccc3C(=O)N([C@H](C)CO)C[C@@H]2C)cc1	inactive	
COc1cc(C(=O)N2CCN(S(=O)(=O)c3ccc(C(C)C)cc3)CC2)ccc1OCC(=O)N1CCOCC1	inactive	
CCN1CCN(c2cc(C)c3cc(NC(=O)c4cc(Cl)ccc4OC)ccc3n2)CC1		12% [at 9.27 µM]
CCCN(CCC)CCCNC(=O)Cn1cc2c(n1)-c1c(oc(C(=O)N3CCCC3)c1C)CC2	inactive	
CC(=O)c1cccc(Nc2ccc3cc(S(=O)(=O)N4CCC(C)CC4)ccc3n2)c1	20.6 µM (active)	
COc1ccc(Cn2c(=O)sc3ccccc32)cc1OC	25.9 µM (active)	
COCCNC(=O)Cn1cc(C(=O)c2cccs2)c2ccccc21	inactive	
COc1cc(C(=O)N(C)Cc2cccc(OC)c2OC)ccc1OCC(=O)Nc1cccc(C(F)(F)F)c1	25.9 µM (active)	
Cc1cc2c(cc3c(SCc4cccc(Cl)c4)nnc(C)n32)o1	inactive	

Structure (SMILES)	Potency	activity change, negative = inhibition
COc1cccc(-c2ccc(C#N)c(SCC(=O)NCCc3ccc(Cl)cc3)n2)c1	inactive	
N#Cc1ccc(OC2=NS(=O)(=O)c3ccccc32)cc1	inactive	
O=C(CCCC(=O)N1CCN(c2cccc(Cl)c2)CC1)c1ccccc1	inactive	
CCOC(=O)CCC(NC(=O)c1ccc(CNc2nc3cc(C(F)(F)F)ccc3nc2C(=O)OCC)cc1)C(=O)OCC (stereo not given)	inactive	
COc1cc(C2CC(=O)Oc3cc(OC)c(OC)c(OC)c32)cc(OC)c1OC (stereo not given)	inactive	
COc1ccc(C(=O)NC2CC(C)(C)Cc3c2cnn3-c2ccccc2C)o1 (stereo not given)	inactive	
CN(C)c1ccc(NC(=O)CSc2nc(-c3ccco3)cc(C(F)(F)F)n2)cc1	inactive	
COc1cc(CNCCN(C)C)ccc1OCc1c(F)cccc1Cl	inactive	
O=C(Nc1cccc(S(=O)(=O)N2CCCC2)c1)c1cncc(Br)c1	inactive	
COc1ccc(C(=O)NCCc2ccc(S(N)(=O)=O)cc2)cc1OC	inactive	
Cc1cc(C(=O)N/N=C/c2cc([N+](=O)[O-])cc(C)c2O)n[nH]1	inactive	
COc1ccc(CCNc2nc(-c3ccc(F)cc3)cc(C(F)(F)F)n2)cc1OC		8.32% [at 9.27 µM]
CC(C)OC(=O)c1ccc(NCc2cc(O)ccc2O)cc1Cl	inactive	
Cc1cccc(NC(=O)c2cccnc2Cl)n1	inactive	
COc1ccccc1C(=O)Nc1ccc(OCc2nnc3c4ccccc4c(C)nn23)cc1	9.2 µM (active)	
CC1CC(C)CN(c2oc(-c3ccc(OCc4ccc(Cl)cc4)cc3)nc2C#N)C1 (stereo not given)	inactive	
COc1ccc(Cl)cc1-n1c(C)cc(C(=O)OCC(=O)N2CC(=O)Nc3ccccc32)c1C	18.4 µM (active)	
CCOC(=O)c1c(-c2ccccc2)oc2cc(Br)c(O)c(C=O)c12	20.6 µM (active)	
C=CCNC(=O)c1cc2nc(C3CC3)cc(C(F)F)n2n1	inactive	
O=C(NCCCc1ccccc1)c1ccc2c(c1)sc1nc(-c3ccc(F)cc3)cn12	inactive	
Cc1cccc(-n2nc3c(c2NC(=O)c2ccc(Br)o2)CSC3)c1C	inactive	
O=C(NNC(=S)Nc1ccccc1)c1cccc(S(=O)(=O)N2CCOCC2)c1	inactive	
COC(=O)COc1ccc(S(=O)(=O)Nc2ccc(NC(C)=O)cc2)cc1	inactive	
CCOc1ccc(CNC(=O)C2CCCN(S(=O)(=O)N(CC)c3ccc(OCC)cc3)C2)cc1 (stereo not given)	16.4 µM (active)	

Structure (SMILES)	Potency	activity change, negative = inhibition
COc1ccc(CCNC(=O)c2ccc(-n3c(C)cc4c3CCCC4)cc2)cc1OC	inactive	
COc1ccc2ncc3c(-c4ccc(C)c(C)c4)nn(CC(=O)NC4CCCC4)c3c2c1	inactive	
O=C(NCC12CC3CC(CC(C3)C1)C2)c1cc2nc(-c3ccccc3)cc(C(F)(F)F)n2n1	inactive	
COc1cc(C(=O)NC2CCN(C)CC2)ccc1Nc1ncc2c(n1)N(C1CCC(O)CC1)CCC(=O)N2C (stereo not given)	inactive	
COC(=O)c1c(NC(=O)CCN2CCOCC2)sc2c1CCCC2	inactive	
C=CCCC(=O)N1C[C@H]2CON(C)[C@H]2C[C@H]1c1cccc(Nc2ccccc2)c1	inactive	
COC(=O)c1c(NC(=O)CSc2nncs2)sc2c1CCCCC2	18.4 µM (active)	
COc1cc(OC)cc(C(=O)Nc2c(C(=O)Nc3ccc(F)cc3)oc3ccccc23)c1	inactive	
CCCCCn1c(=O)[nH]c2cc(C(=O)NCCN(C)CCCC)ccc2c1=O		7.46% [at 9.27 µM]
O=C1c2ccccc2[C@@H]2C[C@@H](O)[C@H](Nc3ccccc3Cl)CCN12	inactive	
S=C(NCC1CCCO1)N1CCN(c2ccc(Cl)c(Cl)c2)CC1 (stereo not given)	14.6 µM (active)	
COc1cc(CN(CC2CCCO2)C(=O)c2ccccc2F)cc(OC)c1OC (stereo not given)	inactive	
O=C(NCc1ccc(F)cc1)c1ccc(Cn2c(SCc3ccc(F)cc3)nc3cccnc32)cc1	inactive	
Cc1cccc(-n2ncc(C(=O)N3CCC(C)CC3)c2C2CCN(C(=O)OC(C)(C)C)CC2)c1	inactive	
CCN(C[C@H]1N[C@@](Cc2ccccc2)(C(=O)OC)[C@H]2C(=O)N(Cc3ccccc3)C(=O)[C@@H]12)C(=O)c1ccc(C)cc1	inactive	
COc1ccc(NC(=O)C2CCCN(S(=O)(=O)c3cccc4cccnc34)C2)cc1 (stereo not given)	23.1 µM (active)	
Cc1cccc(N=C2NN=C(c3c[nH]c4ccccc34)CS2)c1	inactive	
Fc1ccc2[nH]c3c(N4CCSCC4)ncnc3c2c1	18.4 µM (active)	
O=C(Nc1ccc(F)cc1)c1ccc(S(=O)(=O)NCc2cccnc2)cc1	18.4 µM (active)	
Cc1ccccc1C(=O)Nc1sc2c(c1C(=O)N1CCC(C)CC1)CCCC2	inactive	
COC(=O)[C@@]1(C)[C@H]2C(=O)N(Cc3ccccc3)C(=O)[C@H]2[C@H]2CN=C(SCC3CC3)N21	inactive	
Cc1nn(Cc2ccccc2)c2c1C(c1ccccc1)C(C#N)=C(N)O2 (stereo not given)	inactive	
Cc1ccc(C(=O)CC2(O)C(=O)N(CCc3ccccc3)c3ccc(Br)cc32)cc1 (stereo not given)	inactive	
